Each structure is given as a SMILES string. About 2,100 (0.66%) of roughly 320,000 compounds were called active. Inconclusive results (about 53%) are left out. Calls come from the whole dose curve; as a rule, active = well fitted inhibition curve with a large enough effect in the signal ratio, with a control signal flat (not every such curve was filed as active); inconclusive = small, poorly fitted or top-dose-only effect, or effect the other way, or a change in a side signal; inactive = flat fitted curve, though single readings scatter; the % refers to the signal ratio. For the sample, actives were picked, then their nearest neighbours and some compounds at random.
Potency is the fitted concentration of half-maximal effect.

The nature of the experiment: qHTS Assay for Lipid Storage Modulators in Drosophila S3 Cells.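 For cell number change: cells counted by Cell Tracker Red CMTPX staining in the red channel.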 For lipid storage change, negative = inhibition: % is set by controls: 0 for no effect and ±100 for the full control effect. The note with it: BODIPY lipid droplet fluorescence, 18-24 h, cells fed with added oleic acid; cell number change: measured here: cell count max response; series mostly up to 46.1 µM. In a few lines: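 Drosophila S3 cells got compounds at several concentrations plus oleic acid (400 uM solution). Laser-scanning cytometry with 488 nm excitation read lipid droplets at 500-530 nm and cells at 575-640 nm. Percent activity was relative to 20 uM Triacsin C.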
For orientation: qHTS replaces the single test concentration by a dilution series.
Take `C[C@@H]1CC[C@H](O)/C=C/C(=O)O[C@H](C)CC[C@H](O)/C=C/C(=O)O1`: the Potency was 5.8 µM (active) and the cell number change was -1.52%.

Turning to `O=C(NNC(=O)c1cnccc1C(F)(F)F)c1ccccc1`, the Potency entry is “inactive” and the cell number change turned out to be 8.28%.

Turning to `C=CCN(C(=O)c1csnn1)C(C(=O)NC1CCCC1)c1ccccc1` (centres undefined), the Potency entry was “inactive” and the cell number change stood at 15.2%.

As for `COc1ccc(OC)c(C(=O)CSc2nnc(Cc3cccs3)n2C)c1`, the Potency result was “inactive” and the cell number change turned out to be -18.3%.

As for `O=C(Nc1ccc(Oc2cccnc2)cc1)C1CCN(Cc2cccc(Cl)c2)CC1`, the Potency entry was “inactive” and the cell number change is 27.9%.

In the case of `O=C(CCN1C(=O)/C(=C/c2ccccc2)SC1=S)Nc1ccccn1`, the Potency result was “inactive” and the cell number change is -0.917%.

Regarding `CCOC(=O)c1[nH]c2ccc(Cl)cc2c1NC(=O)c1nonc1C`, the Potency entry is “inactive” and the cell number change is -14.5%.

Regarding `Cc1c(CC(=O)N2CCC(C(N)=O)CC2)c(=O)oc2cc3c(cc12)CCC1(CCCCC1)O3`, the Potency was 13 µM (active) and the cell number change is -23.7%.

Take `Cc1cc(-n2c(C)cc(C(=O)COc3ccc([N+](=O)[O-])cc3)c2C)no1`: the cell number change is -1.97% and the lipid storage change, negative = inhibition was -9.66% [at 9.22 µM] (inactive).

For the compound `CCOC(=O)CSc1nc2cc(S(=O)(=O)Nc3ccccc3OC)ccc2o1`, the Potency was 29.1 µM (active) and the cell number change was -16.6%.

For `CC(C)C12CN3CC(C(C)C)(CN(C1)C3(C)C)C2=O`, the Potency entry is “inactive” and the cell number change is 8.23%.

In the case of `Cc1c(C(=O)NCc2cccnc2)oc2ccc(S(=O)(=O)N3CCCCCC3)cc12`, the Potency result was “inactive”.

On to `COc1ccc(OC)c(S(=O)(=O)N2CCC(C(=O)N3CCOCC3)CC2)c1`, for which the Potency entry was “inactive” and the cell number change is 23.2%.

As for `Cc1cc(-c2ccc(C)c(S(=O)(=O)N3CC(=O)Nc4ccccc43)c2)on1`, the Potency was 1.03 µM (active) and the cell number change came out at 3.36%.

Turning to `COc1cccc(NS(=O)(=O)c2ccc(-n3cccn3)cc2)c1`, the Potency is 0.0517 µM (active) and the cell number change was -7.08%.

Turning to `COc1cc(CNCCSc2nnnn2C)cc(Br)c1OCc1ccccc1`, the Potency result was “inactive” and the cell number change was -4.04%.

As for `CN1C/C(=C/c2ccncc2)C(=O)/C(=C/c2ccncc2)C1`, the Potency result was “inactive” and the cell number change is 15.3%.

Regarding `CCCCn1c(SCC(=O)NCc2ccco2)nnc1-c1ccco1`, the Potency result is “inactive” and the cell number change is -17%.

For `CCOc1ccc(S(=O)(=O)NCC2CCCO2)cc1NC(=O)c1ccccc1F` (centres undefined), the Potency result is “inactive” and the cell number change was found to be 23.9%.

For the compound `CC(C)[C@H](NC(=O)NCc1ccc(Cl)cc1)C(=O)O`, the Potency entry is “inactive”.

With `COc1ccc(NC(=O)CN2C(=O)CC(C)S(=O)(=O)c3ccccc32)cc1` (centres undefined), the Potency result was “inactive” and the cell number change came to 4.2%.

As for `COc1ccccc1-c1ccc(SCC(=O)NCc2ccc3c(c2)OCO3)nn1`, the Potency result is “inactive”.

`CC(=O)Nc1ccc(-c2csc(NC(=O)C3=COCCO3)n2)cc1`: the lipid storage change, negative = inhibition was -16.5% [at 0.0737 µM] (inactive).

Regarding `NC(=O)c1cc(S(=O)(=O)N2CCN(c3cccc(Cl)c3)CC2)cs1`, the Potency result was “inactive” and the cell number change was 14.3%.

For the compound `CCOC(=O)Cn1nc(C)c([N+](=O)[O-])c1C`, the Potency entry is “inactive” and the cell number change amounted to 2.33%.

As to `Cc1nn(CC#N)c(=O)n1-c1ccccc1`, the Potency entry is “inactive” and the cell number change amounted to 5.19%.

Take `Nc1nonc1-n1nnc(C(=O)N/N=C/c2ccccc2Br)c1CN1CCCC1`: the Potency entry was “inactive” and the cell number change amounted to -1.9%.

For the compound `Cc1ccc(C(=O)N[C@H](C(=O)OCc2nnc(-c3ccccc3)o2)C(C)C)cc1`, the Potency result is “inactive” and the cell number change was found to be -21.1%.

Consider `COc1ccccc1N(CC(=O)Nc1ccc(Cc2ccncc2)cc1)S(=O)(=O)c1ccccc1`, for which the Potency is 7.31 µM (active) and the cell number change is 27.6%.

For the compound `CCS(=O)(=O)N1Cc2ccccc2CC1C(=O)NC(C)C12CC3CC(CC(C3)C1)C2` (centres undefined), the Potency is 23.1 µM (active) and the cell number change came out at -29.2%.

Turning to `O=C(O)c1cccnc1C(=O)O`, the Potency result was “inactive” and the cell number change is -2.7%.

For the compound `CN(C)Cc1c(C(=O)N/N=C/c2ccccc2OCc2c(F)cccc2Cl)nnn1-c1nonc1N`, the Potency was 4.11 µM (active) and the cell number change is 0.435%.

`CCOCCCNC(=O)C1CCCN(S(=O)(=O)c2cccc3nsnc23)C1` (centres undefined): the Potency result was “inactive” and the cell number change worked out at -2.02%.

For `CCc1c(C)nc(N)n2c(SCC(=O)Nc3ccccc3OC)nnc12`, the Potency entry is “inactive” and the cell number change was 6.92%.

For the compound `CNC(=O)NNC(=O)c1onc(-c2c(Cl)cccc2Cl)c1C(=O)OC`, the Potency result was “inactive” and the cell number change was 19.9%.

Take `CC1(c2ccc(OCC#N)cc2)C=C(c2ccc(OCC#N)cc2)n2nc(C(F)(F)F)nc2N1` (centres undefined): the Potency result is “inactive” and the cell number change is -2.27%.

Regarding `CC(=O)Nc1ccc(C(=O)OCC(=O)N2CCC(Cc3ccccc3)CC2)cc1`, the Potency was 2.91 µM (active) and the cell number change was -6.23%.

For the compound `COc1cccc(C(=O)N2CCN(C(=O)C3COc4ccccc4O3)CC2)c1` (centres undefined), the Potency entry was “inactive”.

Consider `Cc1cc(C)c(OCC(=O)Nc2ccc(S(=O)(=O)N3CCCC3)cc2)c(C)c1`, for which the Potency entry was “inactive”.

For the compound `Cc1ccc(Cn2c(=N)c(C(=O)NCCN3CCOCC3)cc3c(=O)n4ccccc4nc32)cc1`, the Potency entry is “inactive” and the cell number change is 21.5%.

As to `Nc1cc(N)nc(SCC(=O)N2CCCCC2)n1`, the Potency entry was “inactive” and the cell number change came out at 2.45%.

As for `Nc1nc(N)nc(-c2cc([N+](=O)[O-])ccc2O)n1`, the Potency result is “inactive” and the cell number change was -17.3%.

On to `O=C(NC1CCCCC1)C(c1ccncc1)N(C(=O)Cc1cccs1)c1ccccc1` (centres undefined), for which the Potency entry is “inactive” and the cell number change was 12.4%.

Turning to `O=C(O)C1CC=CCC1C(=O)Nc1ccccc1` (centres undefined), the Potency entry was “inactive”.

Consider `O=C(CCN1C(=O)/C(=C/c2ccco2)SC1=S)Nc1ccc(C(=O)O)c(O)c1`, for which the Potency entry is “inactive” and the cell number change amounted to -0.876%.

Consider `O=C(COC(=O)c1c2c(nc3ccccc13)/C(=C\c1cccs1)CCC2)Nc1ccccc1Cl`, for which the Potency was 0.58 µM (active) and the cell number change was -12.6%.

In the case of `CC(=O)Nc1ccc(S(=O)(=O)N2CCN(CC3CC4C=CC3C4)CC2)cc1` (centres undefined), the Potency entry was “inactive” and the cell number change was determined as 5.59%.

As to `Cc1ccc(/C=N/NC(=O)CSc2nc3ccccc3[nH]2)o1`, the Potency entry is “inactive” and the cell number change was 23.1%.

For the origin of these results see PubChem BioAssay AID2685 (National Center for Advancing Translational Sciences (NCATS), 2010).
